# Assay results from PMC7862700, “An all-to-all approach to the identification of sequence-specific readers for epigenetic DNA modifications on cytosine”.
# Columns and labels:
# Assay in all cases: DAPPL (digital affinity profiling via proximity ligation, sequencing); 10 mM Tris-HCl pH 7.5, 50 mM NaCl, 1 mM DTT, 4% glycerol, room temperature, 30 min; GST-TFs on glutathione beads, 16-mer random dsDNA library, 0.1% formaldehyde crosslink after washing; high values mean tight binding
# Conditions in all cases: protein: recombinant; tags: N-terminal GST; dsDNA, one strand shown
# [1] = molecular target: T1, FLI1 (Homo sapiens, UniProt Q01543 1-452)
# T1 sequence: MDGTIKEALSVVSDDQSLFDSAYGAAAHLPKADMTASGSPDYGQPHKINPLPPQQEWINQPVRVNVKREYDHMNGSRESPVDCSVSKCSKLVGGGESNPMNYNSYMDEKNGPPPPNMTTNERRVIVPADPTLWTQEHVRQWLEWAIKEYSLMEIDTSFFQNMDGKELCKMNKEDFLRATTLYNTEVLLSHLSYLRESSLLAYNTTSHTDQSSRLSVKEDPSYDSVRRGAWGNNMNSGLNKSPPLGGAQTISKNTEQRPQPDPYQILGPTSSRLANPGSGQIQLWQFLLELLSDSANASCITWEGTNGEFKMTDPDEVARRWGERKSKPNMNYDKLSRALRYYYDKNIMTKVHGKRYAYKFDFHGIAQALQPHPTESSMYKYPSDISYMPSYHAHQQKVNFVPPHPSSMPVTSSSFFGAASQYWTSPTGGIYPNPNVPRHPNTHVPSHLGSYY
# Summary of the method: (§1)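 The binding signal reported is, for every hexamer, its read frequency for a factor over its read frequency for the tag-only sample. Reads came from pools of yeast-expressed, GST-fused human transcription factors on glutathione beads, barcoded with DNA and mixed with that sample, which were incubated with 200 nmole of a random double-stranded 16-mer DNA library in Tris/NaCl/DTT/glycerol buffer at room temperature for 30 min. After washing, the pools were crosslinked with 0.1% formaldehyde, proximity-ligated with BsaI/T4 ligase for 1 h at 37 °C, PCR-amplified and sequenced on an Illumina NextSeq500.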
# [2] = molecular target: T2, ELK1 (Homo sapiens, UniProt P19419 1-428)
# T2 sequence: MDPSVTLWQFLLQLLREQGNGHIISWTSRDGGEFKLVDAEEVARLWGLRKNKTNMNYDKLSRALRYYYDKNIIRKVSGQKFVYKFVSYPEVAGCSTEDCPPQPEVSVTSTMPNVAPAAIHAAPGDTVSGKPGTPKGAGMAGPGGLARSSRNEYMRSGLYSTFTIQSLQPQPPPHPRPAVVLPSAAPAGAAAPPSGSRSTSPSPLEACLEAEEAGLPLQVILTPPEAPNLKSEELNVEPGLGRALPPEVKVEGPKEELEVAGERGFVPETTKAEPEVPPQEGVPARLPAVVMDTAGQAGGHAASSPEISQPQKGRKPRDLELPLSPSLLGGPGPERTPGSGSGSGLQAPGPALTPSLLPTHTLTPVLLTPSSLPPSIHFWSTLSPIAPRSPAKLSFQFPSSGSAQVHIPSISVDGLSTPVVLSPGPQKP
# Summary of the method: as §1
# [3] = molecular target: T3, GABPA (Homo sapiens, UniProt Q06546 1-454)
# T3 sequence: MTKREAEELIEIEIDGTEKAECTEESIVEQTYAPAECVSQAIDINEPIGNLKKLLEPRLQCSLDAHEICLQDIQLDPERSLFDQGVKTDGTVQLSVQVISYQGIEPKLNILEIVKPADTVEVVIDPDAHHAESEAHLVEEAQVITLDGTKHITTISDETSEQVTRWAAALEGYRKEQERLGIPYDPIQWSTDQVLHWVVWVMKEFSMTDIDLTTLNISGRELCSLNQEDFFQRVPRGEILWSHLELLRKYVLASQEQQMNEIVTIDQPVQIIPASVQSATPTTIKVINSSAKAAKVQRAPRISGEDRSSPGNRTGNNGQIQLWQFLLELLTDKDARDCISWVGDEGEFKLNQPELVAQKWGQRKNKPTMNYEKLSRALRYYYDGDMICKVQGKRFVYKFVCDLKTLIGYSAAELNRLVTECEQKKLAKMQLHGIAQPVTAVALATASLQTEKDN
# Summary of the method: as §1
# [4] = molecular target: T4, ERG (Homo sapiens, UniProt P11308 1-479)
# T4 sequence: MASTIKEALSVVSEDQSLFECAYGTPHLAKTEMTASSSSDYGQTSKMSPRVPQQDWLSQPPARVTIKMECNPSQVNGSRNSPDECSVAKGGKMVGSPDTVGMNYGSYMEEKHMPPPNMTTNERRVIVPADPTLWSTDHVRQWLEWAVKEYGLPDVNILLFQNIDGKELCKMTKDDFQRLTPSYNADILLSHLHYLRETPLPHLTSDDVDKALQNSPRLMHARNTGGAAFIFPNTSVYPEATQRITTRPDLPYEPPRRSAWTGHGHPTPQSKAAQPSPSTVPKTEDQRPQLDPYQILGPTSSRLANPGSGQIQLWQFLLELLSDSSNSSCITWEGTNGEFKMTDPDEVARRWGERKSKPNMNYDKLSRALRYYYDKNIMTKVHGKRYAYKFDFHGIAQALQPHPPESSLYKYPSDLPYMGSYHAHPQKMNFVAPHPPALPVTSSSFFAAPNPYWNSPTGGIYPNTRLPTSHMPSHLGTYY
# Summary of the method: as §1
# [5] = molecular target: ELF1 (Homo sapiens, UniProt P32519 1-619)
# Chain of ELF1 (P32519 whole entry): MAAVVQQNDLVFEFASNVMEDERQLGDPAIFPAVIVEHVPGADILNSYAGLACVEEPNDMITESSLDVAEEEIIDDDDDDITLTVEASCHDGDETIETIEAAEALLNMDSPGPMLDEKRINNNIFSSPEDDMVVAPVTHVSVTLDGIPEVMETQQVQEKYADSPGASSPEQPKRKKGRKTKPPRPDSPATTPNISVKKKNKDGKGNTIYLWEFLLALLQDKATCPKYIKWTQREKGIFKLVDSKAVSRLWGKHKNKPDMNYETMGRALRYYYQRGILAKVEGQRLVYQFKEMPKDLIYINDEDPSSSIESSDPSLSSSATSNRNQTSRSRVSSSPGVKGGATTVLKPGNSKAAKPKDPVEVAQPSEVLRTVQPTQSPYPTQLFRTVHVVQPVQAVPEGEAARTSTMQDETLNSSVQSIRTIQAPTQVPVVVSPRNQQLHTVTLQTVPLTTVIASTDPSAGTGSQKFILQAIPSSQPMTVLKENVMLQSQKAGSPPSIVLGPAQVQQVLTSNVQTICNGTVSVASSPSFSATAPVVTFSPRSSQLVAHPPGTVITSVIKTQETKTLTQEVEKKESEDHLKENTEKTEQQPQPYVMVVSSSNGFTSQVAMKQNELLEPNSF
# Summary of the method: as §1
# [6] = molecular target: T5, EHF (Homo sapiens, UniProt Q9NZC4 1-300)
# T5 sequence: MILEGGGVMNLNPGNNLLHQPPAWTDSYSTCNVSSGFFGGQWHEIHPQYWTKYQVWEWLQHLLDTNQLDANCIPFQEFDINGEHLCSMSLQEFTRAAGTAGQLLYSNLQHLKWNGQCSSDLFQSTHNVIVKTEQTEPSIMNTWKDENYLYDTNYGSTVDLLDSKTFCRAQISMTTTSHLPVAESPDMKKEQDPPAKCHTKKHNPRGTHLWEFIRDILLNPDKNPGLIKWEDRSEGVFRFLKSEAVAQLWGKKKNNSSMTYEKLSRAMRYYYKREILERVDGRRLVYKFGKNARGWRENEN
# Summary of the method: as §1
# [7] = molecular target: SPIB (Homo sapiens, UniProt Q01892 1-262)
# Chain of SPIB (Q01892 whole entry): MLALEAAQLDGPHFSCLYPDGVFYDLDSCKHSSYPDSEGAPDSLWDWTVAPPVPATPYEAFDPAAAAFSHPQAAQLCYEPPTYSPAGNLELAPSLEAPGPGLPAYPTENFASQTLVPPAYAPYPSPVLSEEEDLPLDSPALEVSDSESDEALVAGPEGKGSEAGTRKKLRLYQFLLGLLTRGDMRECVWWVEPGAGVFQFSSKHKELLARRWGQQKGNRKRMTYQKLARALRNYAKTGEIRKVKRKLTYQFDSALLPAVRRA
# Summary of the method: as §1
# [8] = molecular target: T6, ELK3 (Homo sapiens, UniProt P41970 1-407)
# T6 sequence: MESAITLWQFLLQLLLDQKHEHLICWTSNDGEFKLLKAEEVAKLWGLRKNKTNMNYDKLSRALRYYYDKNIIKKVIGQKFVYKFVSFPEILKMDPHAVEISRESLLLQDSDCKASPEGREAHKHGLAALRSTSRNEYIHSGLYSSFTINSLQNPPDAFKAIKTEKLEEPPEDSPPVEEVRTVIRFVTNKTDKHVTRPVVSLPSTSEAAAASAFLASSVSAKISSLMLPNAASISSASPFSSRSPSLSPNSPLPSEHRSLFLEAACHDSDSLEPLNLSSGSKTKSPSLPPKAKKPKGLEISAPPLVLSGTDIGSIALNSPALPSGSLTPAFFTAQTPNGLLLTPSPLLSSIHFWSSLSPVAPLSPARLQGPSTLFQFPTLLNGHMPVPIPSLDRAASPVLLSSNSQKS
# Summary of the method: as §1
# [9] = molecular target: SPI1 (Homo sapiens, UniProt P17947 1-270)
# Summary of the method: as §1
Sequence,binding signal [1],binding signal [2],binding signal [3],binding signal [4],binding signal [5],binding signal [6],binding signal [7],binding signal [8],binding signal [9]
ACACCC,"1.18 fold enrichment (6-mer frequency, TF over GST control)","1.16 fold enrichment (6-mer frequency, TF over GST control)","1.16 fold enrichment (6-mer frequency, TF over GST control)","1.11 fold enrichment (6-mer frequency, TF over GST control)","1.09 fold enrichment (6-mer frequency, TF over GST control)","1.11 fold enrichment (6-mer frequency, TF over GST control)","1.17 fold enrichment (6-mer frequency, TF over GST control)","1.08 fold enrichment (6-mer frequency, TF over GST control)",–
AGGTAT,"1.06 fold enrichment (6-mer frequency, TF over GST control)","1.06 fold enrichment (6-mer frequency, TF over GST control)","1.07 fold enrichment (6-mer frequency, TF over GST control)","1.04 fold enrichment (6-mer frequency, TF over GST control)","1.04 fold enrichment (6-mer frequency, TF over GST control)",–,"1 fold enrichment (6-mer frequency, TF over GST control)",–,"1.04 fold enrichment (6-mer frequency, TF over GST control)"
GTAATG,"1.07 fold enrichment (6-mer frequency, TF over GST control)","1.07 fold enrichment (6-mer frequency, TF over GST control)","1.16 fold enrichment (6-mer frequency, TF over GST control)","1.05 fold enrichment (6-mer frequency, TF over GST control)","1.11 fold enrichment (6-mer frequency, TF over GST control)","1.12 fold enrichment (6-mer frequency, TF over GST control)","1.06 fold enrichment (6-mer frequency, TF over GST control)","1.03 fold enrichment (6-mer frequency, TF over GST control)",–
AAGGTT,"1.09 fold enrichment (6-mer frequency, TF over GST control)","1.15 fold enrichment (6-mer frequency, TF over GST control)","1.13 fold enrichment (6-mer frequency, TF over GST control)","1.07 fold enrichment (6-mer frequency, TF over GST control)","1.05 fold enrichment (6-mer frequency, TF over GST control)","1.1 fold enrichment (6-mer frequency, TF over GST control)","1.01 fold enrichment (6-mer frequency, TF over GST control)","1.12 fold enrichment (6-mer frequency, TF over GST control)",–
TGTGTT,"1.19 fold enrichment (6-mer frequency, TF over GST control)","1.1 fold enrichment (6-mer frequency, TF over GST control)","1.06 fold enrichment (6-mer frequency, TF over GST control)","1.03 fold enrichment (6-mer frequency, TF over GST control)","1.03 fold enrichment (6-mer frequency, TF over GST control)","1.09 fold enrichment (6-mer frequency, TF over GST control)",–,"1.26 fold enrichment (6-mer frequency, TF over GST control)",–
GGTTCA,"1.14 fold enrichment (6-mer frequency, TF over GST control)","1.04 fold enrichment (6-mer frequency, TF over GST control)","1.11 fold enrichment (6-mer frequency, TF over GST control)","1.03 fold enrichment (6-mer frequency, TF over GST control)","1.07 fold enrichment (6-mer frequency, TF over GST control)",–,"1.04 fold enrichment (6-mer frequency, TF over GST control)","1.03 fold enrichment (6-mer frequency, TF over GST control)","1.02 fold enrichment (6-mer frequency, TF over GST control)"
TCGACG,"1.23 fold enrichment (6-mer frequency, TF over GST control)","1.14 fold enrichment (6-mer frequency, TF over GST control)","1.06 fold enrichment (6-mer frequency, TF over GST control)","1.04 fold enrichment (6-mer frequency, TF over GST control)","1.1 fold enrichment (6-mer frequency, TF over GST control)","1.21 fold enrichment (6-mer frequency, TF over GST control)","1.05 fold enrichment (6-mer frequency, TF over GST control)","1.02 fold enrichment (6-mer frequency, TF over GST control)",–
TTAGTA,"1.23 fold enrichment (6-mer frequency, TF over GST control)","1.13 fold enrichment (6-mer frequency, TF over GST control)","1.21 fold enrichment (6-mer frequency, TF over GST control)","1.21 fold enrichment (6-mer frequency, TF over GST control)","1.12 fold enrichment (6-mer frequency, TF over GST control)","1.08 fold enrichment (6-mer frequency, TF over GST control)","1.06 fold enrichment (6-mer frequency, TF over GST control)","1.08 fold enrichment (6-mer frequency, TF over GST control)",–
